From PubChem BioAssay AID2228 (National Center for Advancing Translational Sciences (NCATS), 2010)
Calls of active or inactive are those of the source.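 The calls were made as follows: active = any rise in protein melting temperature, meaning a thermal shift above zero; inactive = the rest.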

The compounds below were run against Luciferin 4-monooxygenase (Photinus pyralis) (UniProt P08659) (assay: Thermal Shift Assay for Inhibitors of FLuc (Firefly Luciferase, Photinus pyralis) in Presence of ATP). Details: Purified FLuc with ATP, SYPRO Orange thermal shift; at 200 µM; stronger effect = higher value.
Text: Firefly (Photinus pyralis) luciferase (FLuc) is widely used as a reporter in biological assays. […] In order to determine if FLuc thermal stabilization parallels inhibitor potency, a fluorescence-based thermal denaturation assay was developed in this present study. An environmentally sensitive fluorescence dye, SYPRO Orange (Invitrogen, presently Life Technologies) was utilized to monitor the fluorescence change as a function of temperature. The dye preferentially binds to the hydrophobic regions of the protein, and its high signal-to-noise ratio, large Stokes shift and high excitation wavelength make it ideal for thermal shift application. In this assay, the melting temperature (Tm) (the inflection point of the protein melt transition) was assessed for each sample tested. Differences in the Tm between controls and compound-containing samples were determined (the thermal shift or delta Tm), and compounds were ranked by the degree of their thermal shift at the top concentration (200 uM). […] FLuc catalyzes light production in bioluminescent organisms. The reaction requires luciferin, ATP and O2 as substrate, and it includes the formation of a luciferyl-AMP intermediate and the subsequent production of light, AMP, oxyluciferin and CO2. In this study, PTC124 and analogues were evaluated for their potential to stabilize FLuc in the absence and presence of ATP. This particular BioAssay is in the presence of ATP. See related BioAssay "Thermal Shift Assay for Inhibitors of FLuc (Firefly Luciferase, Photinus pyralis) in the Absence of ATP" See [6] for more details on this assay and related studies. Welch, et al. PTC124 targets genetic disorders caused by nonsense mutations. Nature 447 (2007) 87-91. D.S. Auld, N. Thorne, W.F. Maguire, and J. Inglese, Mechanism of PTC124 activity in cell-based luciferase assays of nonsense codon suppression. Proc Natl Acad Sci U S A 106 (2009) 3585-90. D.S. Auld, N. Thorne, D.T. Nguyen, and J. Inglese, A specific mechanism for nonspecific activation in reporter-gene assays. ACS Chem Biol 3 (2008) 463-70. [4]F.H. Niesen, H. Berglund, and M. Vedadi, The use of differential scanning fluorimetry to detect ligand interactions that promote protein stability. Nat Protoc 2 (2007) 2212-21. J.R. de Wet, K.V. Wood, M. DeLuca, D.R. Helinski, and S. Subramani, Firefly luciferase gene: structure and expression in mammalian cells. Mol Cell Biol 7 (1987) 725-37. Auld, et al. Molecular Basis for the High Affinity Binding and Stabilization of Firefly Luciferase by PTC124. Proc Natl Acad Sci U S A, accepted.
Assay Protocol: 1.8 uM FLuc was tested in Tris-acetate buffer (pH 7.6) or phosphate buffer saline (pH 7.4). ATP final concentration was 2 mM. Compounds were tested at 200 uM. Data was captured on an iQ5 Real Time PCR Detection system (Bio-Rad) using a temperature range from 20 to 95C in increments of 1C and a ramping rate of 0.1C/s. Fluorescence intensity changes (Ex 490/Em 575 nm) were monitored with a charge-coupled device (CCD) camera. Buffer: 50 mM Tris-acetate, pH 7.6 (with or without 2 mM ATP); 1X PBS, pH 7.4 (with or without 2 mM ATP)

Chain of Luciferin 4-monooxygenase (Photinus pyralis) (P08659 whole entry, looked up): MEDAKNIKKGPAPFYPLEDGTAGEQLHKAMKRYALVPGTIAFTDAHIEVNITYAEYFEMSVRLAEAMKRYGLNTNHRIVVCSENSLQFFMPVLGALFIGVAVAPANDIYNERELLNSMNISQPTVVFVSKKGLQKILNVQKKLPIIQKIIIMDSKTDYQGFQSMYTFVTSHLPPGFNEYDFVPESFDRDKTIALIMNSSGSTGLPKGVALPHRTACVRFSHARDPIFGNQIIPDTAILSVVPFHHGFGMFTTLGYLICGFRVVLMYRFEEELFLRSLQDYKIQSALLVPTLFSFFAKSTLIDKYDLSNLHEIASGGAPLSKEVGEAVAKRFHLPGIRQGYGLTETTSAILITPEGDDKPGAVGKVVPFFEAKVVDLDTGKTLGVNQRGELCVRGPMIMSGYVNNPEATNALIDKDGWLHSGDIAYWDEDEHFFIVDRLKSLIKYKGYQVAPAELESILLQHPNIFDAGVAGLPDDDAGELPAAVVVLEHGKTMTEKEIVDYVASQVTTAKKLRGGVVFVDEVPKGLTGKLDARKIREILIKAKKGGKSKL

Thermal shift (delta Tm), active:
Fc1ccccc1-c1nc(-c2cccc(-c3nn[nH]n3)c2)no1 6.04 C, O=C(O)c1cccc(-c2noc(-c3cccc(Cl)c3)n2)c1 11.8 C, O=C(O)c1ccccc1-c1noc(-c2ccccc2F)n1 5.48 C, O=C(O)c1ccc(-c2noc(-c3ccccc3F)n2)cc1 11.6 C, Nc1ncnc2c1ncn2[C@@H]1O[C@H](COP(=O)(O)OC(=O)c2cccc(-c3noc(-c4ccccc4F)n3)c2)[C@@H](O)[C@H]1O 12.6 C, NC(=O)c1ccccc1-c1noc(-c2ccccc2F)n1 3.72 C, O=C(O)c1cccc(-c2noc(-c3ccccc3F)n2)c1 13.1 C, NC(=O)c1cccc(-c2noc(-c3ccccc3F)n2)c1 6.12 C
